Results taken from PubChem BioAssay AID1970 (National Center for Advancing Translational Sciences (NCATS), 2009).
Inconclusive results are not listed. Activity calls are given as the source filed them. Calls follow the shape of the dose curve; as a rule, active = well fitted inhibition curve with a large enough effect; inconclusive = small, poorly fitted or top-dose-only effect; inactive = flat fitted curve, though single readings scatter.

What follows are compounds tested against Dual specificity protein kinase CLK4 (Homo sapiens) (UniProt Q9HAZ1) (assay: Confirmation Assay for Inhibitors of CDC-like Kinase 4 (Kinase-Glo Assay)). Conditions: recombinant Clk4, Kinase-Glo ATP depletion luminescence; series mostly up to 47.7 µM.
Method: NIH Molecular Libraries Probe Production Centers Network [MLPCN] NIH Chemical Genomics Center [NCGC] MLPCN Grant: 1R03MH084827-01 Assay Submitter (PI): Tom Misteli NCGC Assay Overview: Clk4 (Invitrogen, cat# PV3839) was assayed using ATP and the RS repeat peptide (AnaSpec cat # 61722) as substrates. Following the Clk4 reaction, the remaining ATP levels were detected using Promega Kinase-Glo technology wherein the remaining ATP from the kinase reaction is detected using Ultra-Glo luciferase and D-luciferin which generates a bioluminescence signal from the ATP.
NCGC Assay Protocol Summary: Two uL/well of substrate-buffer solution (100 uM RS peptide, 1 uM ATP, 25 mM Tris pH7.5, 10 mM MgCl2, 0.5 mM EGTA, 2.5 mM DTT, 0.01% Triton X-100 final concentration) was dispensed into 1536-well, assay plates (Greiner, solid white medium-binding plates) with Aurora Discovery BioRAPTR Flying Reagent Dispenser (FRD; Beckton-Dickenson). Using a Kalypsys pin tool equipped with a 1536-pin tool, 23 nL of compound solution was transferred to the assay plate. One uL/ well Clk4-buffer solution (25 nM Clk4, 25 mM Tris pH 7.5, 10 mM MgCl2, 0.5 mM EGTA, 2.5 mM DTT, 0.01% Triton X-100, final concentrations) was then added using the FRD yielding a total kinase reaction volume of 3 uL/ well. After 4.5 hours of room temperature incubation, 3 uL Kinase-Glo reagent was added for a final assay volume of 6 uL/ well. Luminescence was detected with the ViewLux plate reader (Perkin Elmer, Waltham, MA) after 5 min incubation using a 5 second exposure time and 2x binning.

Chain of Dual specificity protein kinase CLK4 (Homo sapiens) (Q9HAZ1 whole entry, looked up): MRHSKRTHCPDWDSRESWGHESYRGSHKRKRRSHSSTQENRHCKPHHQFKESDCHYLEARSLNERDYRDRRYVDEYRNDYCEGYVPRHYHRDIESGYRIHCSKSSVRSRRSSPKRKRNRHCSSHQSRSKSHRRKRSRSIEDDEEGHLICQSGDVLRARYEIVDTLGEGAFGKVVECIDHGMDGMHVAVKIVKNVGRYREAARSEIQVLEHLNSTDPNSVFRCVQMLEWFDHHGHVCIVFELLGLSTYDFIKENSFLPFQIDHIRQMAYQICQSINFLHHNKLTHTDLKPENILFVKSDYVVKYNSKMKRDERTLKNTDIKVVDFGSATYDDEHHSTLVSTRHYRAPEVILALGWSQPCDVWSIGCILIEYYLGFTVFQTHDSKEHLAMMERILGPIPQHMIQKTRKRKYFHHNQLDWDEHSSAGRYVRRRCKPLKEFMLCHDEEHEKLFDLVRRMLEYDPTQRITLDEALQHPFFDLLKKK

Potency, active:
Cc1nc(CNc2ncnc3ccc(-c4ccc5c(c4)OCO5)cc23)cs1 47.5 nM, CCn1cnc(CCN(C)c2ncnc3ccc(-c4ccc5c(c4)OCO5)cc23)c1 1300 nM, Cc1csc(CNc2ncnc3ccc(-c4cccc(Cl)c4)cc23)c1 7940 nM, Cc1cc(CNc2ncnc3ccc(-c4ccc5c(c4)OCO5)cc23)c(C)o1 119 nM, c1csc(CNc2ncnc3ccc(-c4ccc5c(c4)OCCO5)cc23)c1 112 nM, NCCNc1ncnc2ccc(-c3ccc4c(c3)OCO4)cc12 73.3 nM, Cn1cncc1CNc1ncnc2ccc(-c3ccc4c(c3)OCO4)cc12 75.2 nM, Fc1cccc(CNc2ncnc3ccc(-c4ccc5c(c4)OCO5)cc23)c1 100 nM, c1cncc(CNc2ncnc3ccc(-c4ccc5c(c4)OCCO5)cc23)c1 447 nM, CCOC(=O)c1ccoc1-c1ccc2ncnc(NCc3ncc[nH]3)c2c1 10400 nM, COc1cccc(-c2ccc3ncnc(NCc4cccc(F)c4)c3c2)c1 631 nM, c1csc(CNc2ncnc3cc(-c4ccc5c(c4)OCO5)ccc23)c1 11900 nM, COc1cccc(-c2ccc3ncnc(NCc4ccc5c(c4)OCO5)c3c2)c1 1410 nM, CC(Nc1ncnc2ccc(-c3ccc4c(c3)OCO4)cc12)c1ccco1 (stereo not given) 119 nM, c1csc(CNc2ncnc3ccc(-c4ccc5c(c4)OCO5)cc23)c1 45.8 nM, CN(C)CCNc1ncnc2ccc(-c3ccc4c(c3)OCO4)cc12 463 nM, COc1cccc(-c2ccc3ncnc(NCc4cc(C)cs4)c3c2)c1 794 nM, Cc1nc(CN(C)c2ncnc3cc(-c4ccc5c(c4)OCO5)ccc23)cs1 5330 nM, c1nc(OCc2cnc[nH]2)c2cc(-c3ccc4c(c3)OCO4)ccc2n1 6540 nM, O=C(O)c1ccc(-c2ccc3ncnc(NCCc4cnc[nH]4)c3c2)o1 923 nM, CCCN(Cc1cccs1)c1ncnc2ccc(-c3ccc4c(c3)OCO4)cc12 116 nM, COc1cccc(-c2ccc3ncnc(NCc4cccs4)c3c2)c1 519 nM, CCN(CCc1cn(C)cn1)c1ncnc2ccc(-c3ccc4c(c3)OCO4)cc12 519 nM, c1cncc(-c2ccc3ncnc(NCc4ccc5c(c4)OCO5)c3c2)c1 6310 nM, Cc1cccc(CNc2ncnc3ccc(-c4cccnc4)cc23)c1 3550 nM, Cc1cccc(-c2ccc3ncnc(NCc4cccc(F)c4)c3c2)c1 4470 nM, Cc1csc(CNc2ncnc3ccc(-c4ccc5c(c4)OCO5)cc23)n1 37.7 nM, c1coc(-c2ccc3ncnc(NCc4cccs4)c3c2)c1 823 nM, CCOC(=O)c1ccc(-c2ccc3ncnc(NCc4csc(C)n4)c3c2)o1 654 nM, c1c[nH]c(CNc2ncnc3ccc(-c4ccoc4)cc23)n1 2920 nM, OCc1ccc(-c2ccc3ncnc(NCCc4cnc[nH]4)c3c2)o1 733 nM, c1nc(NCc2ccc3c(c2)OCO3)c2cc(-c3ccc4c(c3)OCCO4)ccc2n1 2240 nM, c1cncc(CNc2ncnc3ccc(-c4ccco4)cc23)c1 6310 nM, Cc1ccc(CNc2ncnc3ccc(-c4ccoc4)cc23)o1 519 nM, Cc1ccc(CNc2ncnc3cc(-c4ccc5c(c4)OCO5)ccc23)o1 5980 nM, Fc1c(-c2ccc3ncnc(NCc4cccs4)c3c2)ccc2c1OCO2 65.4 nM, Cn1ccc2cc(-c3ccc4ncnc(NCc5cccs5)c4c3)ccc21 31600 nM, Cc1nc(CNc2ncnc3ccc(-c4sc(C)nc4C)cc23)cs1 1640 nM, Cc1nc(CNc2ncnc3ccc(-c4ccoc4)cc23)cs1 232 nM, Cc1cccc(CNc2ncnc3ccc(-c4ccccc4Cl)cc23)c1 12600 nM
